Measured values: PubChem BioAssay AID1813 (Broad Institute, 2009)
Hit rate of the full screen: of about 300,000 compounds, about 2,500 (0.83%) were called active. No stated cut-off is given here; in the data, active means inhibition above about 60%; inconclusive means no clear call, values can overlap the other calls; inactive means below that. What follows is part of a selection rich in actives, with near analogues and random picks from the rest.

Test: 5' untranslated region of α-synuclein, MLPCN primary screen (AID 1813);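 further: H4 neuroglioblastoma cells stably carrying SNCA 5'UTR luciferase fusion; 0% = DMSO wells and 100% = positive control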
Conditions: alpha-synuclein 5'UTR reporter, inhibitor activity; active compounds read high; tested at 7.5 µM
In the case of `C/C(=N\NC(=O)c1ccccc1F)c1ccccn1`, the inhibition is reported as 83% (active).
In the case of `CC(=O)NN1C(=O)c2ccccc2NC1c1ccccc1` (stereo not given), the inhibition is reported as 19.3% (inactive).
With `CCNC(=S)N1CCC(c2nc3cc(C)c(C)cc3[nH]2)CC1` the inhibition was -15.5% (inactive).
For `Cc1onc(-c2ccccc2Cl)c1C(=O)NCCn1ccc2ccccc21`, the inhibition was 29.7% (inactive).
With `O=C(CN1CCN(c2ccccn2)CC1)N1CCc2ccccc21` the inhibition was -26.8% (inactive).
With `Cc1ccc(CNC(=O)CCNS(=O)(=O)c2cccc3nonc23)cc1` the inhibition was 9.75% (inactive).
With `COc1ccc(-n2c(C)nn(CC3CC3)c2=O)cc1` the inhibition was 5.05% (inactive).
With `O=C(CN1C(=O)C2C3C=CC(C3)C2C1=O)Nc1nc(-c2ccccn2)cs1` (stereo not given) the inhibition was 82.4% (active).
In the case of `CCC(=O)NC(Nc1nc2ccc(C)cc2s1)(C(=O)OC)C(F)(F)F` (stereo not given), the inhibition is reported as 13% (inactive).
With `O=C(O)CCn1c(SCc2cc(=O)n3ccccc3n2)nc2ccsc2c1=O` the inhibition was -7.14% (inactive).
For `Cc1oc2c(c1C(=O)N1CCOCC1)C(=O)c1ccccc1C2=O`, the inhibition was 101% (active).
For `CCCCCN(C(=O)NC(=O)Nc1cccc(C)c1C)S(C)(=O)=O`, the inhibition was -23.1% (inactive).
In the case of `CC12CCC(C(=O)N(c3cccc(Cl)c3)C1=O)C2(C)C` (stereo not given), the inhibition is reported as 15.6% (inactive).
With `COc1ccc(CNC(=O)CSc2n[nH]c(N)n2)cc1OC` the inhibition was 4.62% (inactive).
With `CCCCn1ccnc1C(=O)c1cccc(S(=O)(=O)N2c3ccccc3CC2C)c1` (stereo not given) the inhibition was 4.82% (inactive).
With `CCn1c(-c2cccnc2Cl)nc2cc(C)c(C)cc21` the inhibition was 24.4% (inactive).
For `Cc1ccsc1C(=O)OCC(=O)c1cc(C)n(CC2CCCO2)c1C` (stereo not given), the inhibition was 79.6% (active).
In the case of `Cc1ccc(CN2CCNC(=O)C2CC(=O)NCc2csc(C(C)C)n2)cc1` (stereo not given), the inhibition is reported as 9.72% (inactive).
For `COc1ccc(NC(=O)c2cccc3c2C(=O)N(CC2CCCO2)C3)cc1OC` (stereo not given), the inhibition was 32.1% (inactive).
For `CC[n+]1cc(C)ccc1/C=C/c1ccc(N(C)C)cc1`, the inhibition was 90.6% (active).
For `C/C(=N\NC(=O)Cc1ccc(F)cc1)c1ccc(F)cc1`, the inhibition was 20.6% (inactive).
In the case of `CC1(C(=O)N/N=C/c2cc3c(cc2Br)OCO3)CC1(Br)Br` (stereo not given), the inhibition is reported as 4.98% (inactive).
For `CCNS(=O)(=O)c1ccc(NC(=O)c2cncc(Br)c2)cc1`, the inhibition was 8.56% (inactive).
For `COC(=O)c1cc(=O)n(-c2c(Cl)cc(C(F)(F)F)cc2Cl)[nH]1`, the inhibition was 29.3% (inactive).
In the case of `Cc1ccc(C(=O)NCCNC(=O)c2cnccn2)cc1`, the inhibition is reported as -3.06% (inactive).
For `CCOc1cc(NC(=O)c2ccccc2C(=O)O)c(OCC)cc1NC(=O)c1ccccc1F`, the inhibition was 11.7% (inactive).
With `COc1ccc(/C=C/C(=O)Nc2cccnc2)cc1OC` the inhibition was -72.4% (inactive).
With `S=C(c1ccccc1)N1CCCC1` the inhibition was 4.96% (inactive).
With `CC(C)CCn1c(=O)c2c(nc3n2CCCN3Cc2ccccc2)n(C)c1=O` the inhibition was 23.1% (inactive).
In the case of `N#CC(C(=O)c1ccc(S(=O)(=O)N2CCCCCC2)cc1)c1nc2ccccc2[nH]1` (stereo not given), the inhibition is reported as -4.96% (inactive).
In the case of `Cc1cccc(OCC(=O)NCCCNC(=O)c2ccccn2)c1`, the inhibition is reported as 8.27% (inactive).
With `Cc1cccc(N2CCN(S(=O)(=O)c3ccc4[nH]c(=O)c(=O)[nH]c4c3)CC2C)c1` (stereo not given) the inhibition was 3.92% (inactive).
In the case of `Cc1ccc(CNC(=O)c2ccc3c(c2)S(=O)(=O)c2ccccc2C3=O)cc1`, the inhibition is reported as 5.46% (inactive).
With `COc1ccc(NC(=O)CN(C)C(=O)Cc2coc3cc(C)c(C)cc23)cc1` the inhibition was 6.29% (inactive).
With `CCOC(=O)CSC1=C(C#N)C(c2sccc2C)CC(=O)N1` (stereo not given) the inhibition was 75% (active).
With `CCN1CCN(c2cc3nc(C)n(Cc4ccccc4)c(=O)c3cc2NC(=O)c2ccccc2F)CC1` the inhibition was 65.1% (active).
With `COC(=O)COc1cccc2c(=O)n(CC(=O)NCc3ccccc3)ccc12` the inhibition was -24.3% (inactive).
For `COc1c(C)c2c(c(O)c1C/C=C(\C)CCC(=O)O)C(=O)OC2`, the inhibition was 76.6% (active).
For `Brc1ccc(-c2csc(N/N=C/c3ccc4c(c3)OCO4)n2)cc1`, the inhibition was -59.4% (inactive).
With `CCc1noc(C)c1C(=O)N1CCCC(N2CCN(c3ccc(F)cc3)CC2)C1` (stereo not given) the inhibition was 14.8% (inactive).
For `Cc1ccc(C(C)C)c(OCc2nnc(SCC(=O)Nc3nccs3)n2C)c1`, the inhibition was -2.72% (inactive).
For `O=S(=O)(c1ccc(F)cc1)N1CCN(C(=S)NC2CCCC2)CC1`, the inhibition was 4.9% (inactive).
With `O=C(NC1CCCC1)C(c1ccc(N2CCOCC2)cc1)N(C(=O)c1ccco1)c1ccccc1F` (stereo not given) the inhibition was -5.34% (inactive).
For `COc1ccc(-c2cn3ccc(C)cc3n2)cc1`, the inhibition was 92.2% (active).
In the case of `COc1ccc(C2CC(=O)Nc3cc(C)c(C)cc32)c(OC)c1OC` (stereo not given), the inhibition is reported as 22.4% (inactive).
For `COc1ccc(-c2oc3ncn(Cc4ccco4)c(=N)c3c2-c2ccc(OC)cc2)cc1`, the inhibition was 36% (inactive).
In the case of `COCCNc1nc(N)c([N+](=O)[O-])c(N2CCCCCC2)n1`, the inhibition is reported as 17.3% (inactive).
With `CCC(=O)Nc1ccc2nc(C)n(Cc3ccccc3Cl)c(=O)c2c1` the inhibition was 11.1% (inactive).
For `Cc1oc(-c2ccccc2Cl)[n+]([O-])c1C`, the inhibition was 34.1% (inactive).
With `O=S(=O)(c1ccc(Br)cc1)N1CCC(c2nc3ccccc3[nH]2)CC1` the inhibition was 78.3% (active).
For `COc1ccc(C)cc1N(CC(=O)N1CCCC1)S(=O)(=O)c1ccccc1`, the inhibition was -6.96% (inactive).
With `CC(C)n1c(CN2CCN(Cc3ccccc3)CC2)nc2ccccc21` the inhibition was 9.23% (inactive).
With `CCOc1cc(/C=C2\SC(N3CCCC(C)C3)=NC2=O)ccc1O` (stereo not given) the inhibition was -40.1% (inactive).
With `CC(C)n1cnc2c(Nc3cccc(Cl)c3)nc(N(CCO)CCCO)nc21` the inhibition was 64.7% (active).
In the case of `Cc1ccccc1-c1ccc(Nc2ccc(C(=O)N3CCOCC3)cc2)nn1`, the inhibition is reported as 10.1% (inactive).
